Results from PubChem BioAssay (NCATS).
Results filed as inconclusive are left out. Active and inactive are the calls of the source. Unless noted, calls come from the whole dose curve; as a rule, active = well fitted curve in the direction sought with a large enough effect; inconclusive = small, poorly fitted or top-dose-only effect, or another doubt; inactive = no such curve, though single readings can be large; an effect the other way counts as inactive or inconclusive.

Key:
[1] = AP1 Signaling Pathway (AID 357; active = well fitted curve in either direction with a large enough effect, not every such curve was filed as active;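 note: ME-180 reporter cells stimulated with EGF at its EC50 level; % is set by controls: 0 for no effect and ±100 for the full control effect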)
Summary of the method: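 In this screen, ME-180 cells in Opti-MEM with 0.5% dialyzed FBS received EC50 EGF and compound titrations for 5 h. AP-1 reporter beta-lactamase was detected via CCF4 ratio, giving AC50 for positive and negative modulators.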

[2] = NFAT Signaling Pathway (AID 444; active = well fitted curve in either direction with a large enough effect, not every such curve was filed as active;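 note: carbachol stimulus at about its EC50 of 1 µM final; % is set by controls: 0 for no effect and ±100 for the full control effect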); conditions: Jurkat NFAT-bla M1, carbachol, beta-lactamase ratio, 5 h; at 17.2 µM (top of the series)
Summary of the method: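 Jurkat cells with NFAT-driven β-lactamase reporter and co-expressed M1 receptor, stimulated with carbachol (final 1 uM, ~EC50), compound titration, 5 h at 37 °C. CCF4 loaded 1 h at RT; 460/530 nm ratio gave %activity and AC50.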

[3] = Stat Signaling Pathway (AID 446; active = well fitted curve in either direction with a large enough effect, not every such curve was filed as active;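 note: ME-180 cervical cancer cells given 40 pM IL-6 alongside compound; SIE-controlled beta-lactamase reporter measured as 460/530 nm FRET emission ratio; % is set by controls: 0 for no effect and ±100 for the full control effect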)
Summary of the method: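 Overnight-plated ME-180 cells bearing a STAT Inducible Element beta-lactamase reporter; 5 h co-exposure to compound and 40 pM IL-6; values normalized to 300 pM IL-6 and 125 nM JAK inhibitor controls.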

[4] = target: Glucocorticoid receptor (Homo sapiens) (UniProt P04150); assay: GR-GFP Redistribution (AID 450;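 active = compounds whose dose series gives a full or clear partial fitted curve of increased nuclear translocation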; note: potency is the fitted concentration of half-maximal effect); conditions: U2OS GR-GFP nuclear translocation, laser cytometry, 2 h
[5] = OV-KATE Cancer Cell Toxicity qHTS against the NCATS CANVASS Library (AID 1347345); note: % is set by controls: 0 for no effect and ±100 for the full control effect
Summary of the method: (§1)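 Step one: seed 1000 cells per well. Step two: incubate 4 h. Step three: add test compounds in 11 concentrations. Step four: culture 72 h, then add CellTiter-Glo and record luminescence after 15min.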

[6] = HPAF-II Cancer Cell Toxicity qHTS against the NCATS CANVASS Library (AID 1347346); note: % is set by controls: 0 for no effect and ±100 for the full control effect; nearly all actives have a fitted effect of over 55% in size
Summary of the method: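 Cytotoxicity read-out was CellTiter-Glo luminescence after 72 h at 37 degrees C exposure of HPAF-II cells (1000/well) to compounds in an 11-point titration.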

[7] = UWB1.289 Cancer Cell Toxicity qHTS against the NCATS CANVASS Library (AID 1347347); note: % is set by controls: 0 for no effect and ±100 for the full control effect; nearly all actives have a fitted effect of over 60% in size
Summary of the method: as §1

[8] = OV-SAHO Cancer Cell Toxicity qHTS against the NCATS CANVASS Library (AID 1347348); note: % is set by controls: 0 for no effect and ±100 for the full control effect; nearly all actives have a fitted effect of over 55% in size
Summary of the method: as §1

[9] = Panc-1005 Cancer Cell Toxicity qHTS against the NCATS CANVASS Library (AID 1347349); note: % is set by controls: 0 for no effect and ±100 for the full control effect; nearly all actives have a fitted effect of over 60% in size
Summary of the method: as §1

[10] = COV-362 Cancer Cell Toxicity qHTS against the NCATS CANVASS Library (AID 1347352); note: % is set by controls: 0 for no effect and ±100 for the full control effect
Summary of the method: (§2)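 Toxicity was measured as CellTiter-Glo luminescence after 72 h exposure to an 11-point compound series. Compound was added to 1000 cells/well 4 h after seeding.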

[11] = UWB1.289-WTBRCA1 Cancer Cell Toxicity qHTS against the NCATS CANVASS Library (AID 1347354); note: % is set by controls: 0 for no effect and ±100 for the full control effect
Summary of the method: as §2

[12] = HEK-293 Cancer Cell Toxicity qHTS against the NCATS CANVASS Library (AID 1347355); note: % is set by controls: 0 for no effect and ±100 for the full control effect; nearly all actives have a fitted effect of over 65% in size
Summary of the method: as §2

[13] = HPAF-II 24hr Apoptosis Induction qHTS against the NCATS CANVASS Library (AID 1347356); note: 0% is about no effect
Summary of the method: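 Caspase-Glo 3/7 luminescence, read after 15 min room-temperature development, measures apoptosis in HPAF-II cells treated 24 h at 37 degrees C with an 11-point concentration series; 500 cells/well; doxorubicin control.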

[14] = HPAF-II 12hr Apoptosis Induction qHTS against the NCATS CANVASS Library (AID 1347358); note: 0% is about no effect
Summary of the method: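 Caspase-3/7 activation by DEVD-substrate luminescence (Caspase-Glo 3/7, 15 min, room temperature) after a 12-hour compound exposure in 11 concentrations, of HPAF-II pancreatic cells seeded at 500/well in DMEM with 10% FBS.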

[15] = HEK293 24hr Apoptosis Induction qHTS against the NCATS CANVASS Library (AID 1347359); note: 0% is about no effect
Summary of the method: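 HEK293 cells, 500 per well, exposed to an 11-point compound series for 24 hours at 37 degrees C. Caspase 3/7 activity read by Caspase-Glo luminescence (DEVD substrate) after 15 min at room temperature.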

[16] = HPAF-II 18hr Apoptosis Induction qHTS against the NCATS CANVASS Library (AID 1347360); note: 0% is about no effect
Summary of the method: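 Caspase-Glo 3/7 luminescence (DEVD substrate) after 15 min RT; HPAF-II, 500 cells/well, 18 h compound exposure at 37 degrees C, qHTS series; doxorubicin control 0.1nM - 4uM.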

[17] = HEK293 12hr Apoptosis Induction qHTS against the NCATS CANVASS Library (AID 1347361); note: 0% is about no effect
Summary of the method: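 500 HEK293 cells/well; cpds pin-transferred, 11-pt conc series; 12 h, 37 degrees C/5% CO2; Caspase-Glo 3/7 added, 15 min RT dark; luminescence.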

[18] = system: NAD(P)H diaphorase (Clostridium kluyveri); assay: Diaphorse counterscreen qHTS: Assay Interference Panel against the NCATS CANVASS Library (AID 1347362); note: 0% is about no effect
Summary of the method: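 Clostridium kluyveri diaphorase in PBS + 0.01% Tween-20 preincubated 15 min with compounds. Resazurin and NADH then added for 5 min at room temperature in the dark; resorufin fluorescence read (ex 525, em 598).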

[19] = target: Luciferin 4-monooxygenase (Photinus pyralis) (UniProt P08659); assay: Firefly luciferase counterscreen qHTS: Assay Interference Panel against the NCATS CANVASS Library (AID 1347363); note: 0% is about no effect
Summary of the method: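 Purified P. pyralis luciferase (0.04 ug/mL, 4x reagent) added to Tris-acetate buffer with 0.013 mM D-luciferin, 0.013 mM ATP and 13.3 mM Mg-acetate; compounds preincubated 15 min, then luminescence read after 5 min, RT.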

[20] = KB-8-5-11 Cancer Cell Toxicity qHTS against the NCATS CANVASS Library (AID 1347364); note: % is set by controls: 0 for no effect and ±100 for the full control effect; nearly all actives have a fitted effect of over 75% in size
Summary of the method: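 Viability read as CellTiter-Glo luminescence after 72 h at 37 °C, 5% CO2. 11-point compound series on 500 KB-8-5-11 cells/well in DMEM/10% FBS. Follow-up plating included 1 uM tariquidar in the medium.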

[21] = KB-3-1 Cancer Cell Toxicity qHTS against the NCATS CANVASS Library (AID 1347366); note: % is set by controls: 0 for no effect and ±100 for the full control effect; nearly all actives have a fitted effect of over 75% in size
Summary of the method: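 500 KB-3-1 cells/well; compounds pin-transferred, 11-pnt series; 72 hr, 37C/5% CO2; CellTiter-Glo, 10 min RT; luminescence read-out.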

[22] = qHTS for ATAD5 Agonist screened against the NCATS CANVASS Library (AID 1347367); note: 0% is about no effect
Summary of the method: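 Luminescence read-out: ATAD5-driven luciferase in stably transfected HEK 293T cells, which rises post-transcriptionally with DNA damage. Cells were exposed 16hr at 37C to test compound; a CellTiter-Fluor fluorescence read (1hr) measured viability first.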

[23] = G06 Cancer Cell Toxicity qHTS against the NCATS CANVASS Library (AID 1347368); note: % is set by controls: 0 for no effect and ±100 for the full control effect; nearly all actives have a fitted effect of over 60% in size
Summary of the method: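 Viability measured by CellTiterGlo ATP luminescence after 72 hr at 37C, 5% CO2. Canine G06 glioma cells plated at 500/well. Compounds tested as 11-point qHTS titrations.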

[24] = MCF7 Cancer Cell Toxicity qHTS against the NCATS CANVASS Library (AID 1347369); note: % is set by controls: 0 for no effect and ±100 for the full control effect
Summary of the method: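 Luminescent ATP signal (CellTiterGlo) served as the cytotoxicity read-out after MCF7 breast cancer cells had been incubated 72 hr at 37C with natural products in an 11-point titration.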

[25] = qHTS for ATAD5 Antagonist screened against the NCATS CANVASS Library (AID 1347370);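 note: HEK293T cells carrying an ATAD5 luciferase reporter co-treated with 10 µM 5-fluorouridine; % is set by controls: 0 for no effect and ±100 for the full control effect; nearly all actives have a fitted effect of over 65% in size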
Summary of the method: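 Compounds (11-point) co-dosed with 10 µM 5-FUrd for 16 h at 37 °C onto HEK293T-ATAD5 luciferase reporter cells. Viability measured by CellTiter-Fluor fluorescence, then ATAD5 reporter signal by luminescence.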

[26] = J3T Cancer Cell Toxicity qHTS against the NCATS CANVASS Library (AID 1347371)
Summary of the method: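 Cytotoxicity read as CellTiterGlo ATP luminescence after 72 h incubation (37C, 5% CO2) of J3T canine glioma cells (500/well) with an 11-point compound series.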

[27] = target: Nuclear receptor subfamily 1 group I member 3 (Homo sapiens) (UniProt Q14994); assay: qHTS for Constitutive Androstane Receptor (CAR) Antagonist screened against the NCATS CANVASS Library (AID 1347372)
Summary of the method: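 Luminescence readout (ONE-Glo, 30 min RT) of CYP2B6-2.2kb reporter in HepG2-hCAR cells after 24hr, 37C treatment with compound against 50 nM CITCO; CellTiter-Fluor viability read beforehand.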

[28] = 10-beta competent E. coli microbial cell viability qHTS against the NCATS CANVASS Library (AID 1347376); note: 0% is about no effect
Summary of the method: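 Read-out: BacTiter-Glo ATP luminescence, taken 20 min after reagent addition. Beforehand, 10-beta competent E. coli at 0.2 OD had been incubated overnight at 37C with compounds at 11 concentrations.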

[29] = qHTS for Inflammasome Signaling Inhibitors: IL-1-beta AlphaLISA screen against the NCATS CANVASS Library (AID 1347379);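 note: human THP-1 cells primed with LPS then triggered with ATP; secreted IL-1B measured as AlphaLISA emission at 615 nm; % is set by controls: 0 for no effect and ±100 for the full control effect; lower signal means less IL-1B release which is the wanted effect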
Summary of the method: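 Secreted IL-1B from human THP-1 cells quantified by AlphaLISA 16 hr after compound addition (final up to 57.5 uM). A 1 hr compound pretreatment preceded inflammasome activation with 250 ng/mL LPS plus 1.25 mM ATP (final).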

[30] = Inflammasome Signaling qHTS Counterscreen: IL-1-beta AlphaLISA counterscreen against the NCATS CANVASS Library (AID 1347381);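 note: cell-free check with purified IL-1β in medium and no THP-1 cells; 0% is about no effect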
Summary of the method: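 Purified IL-1-beta (4 pg/well) + compound, 11-pt conc. series; acceptor beads 6 ug/mL + biotin-Ab 0.6 nM final, 1 h RT; SA-donor 24 ug/ml final, 30 min dark RT; read ex 680/em 615.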

[31] = Cytotoxicity qHTS for assessment of Hepg2 cells membrane integrity screened against the NCATS CANVASS Library (AID 1347387)
Summary of the method: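 Membrane damage quantified as fluorescent LDH-release signal (ex 560, em 590 nm) in HepG2 cells treated 5 hr at 37C. qHTS format, 11 concentrations spanning 0.59 nM - 46 uM final, cells plated at 2000 per well the night before.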

[32] = qHTS assay for small molecule disruptors of mitochondrial membrane potential screened against the NCATS CANVASS Library (AID 1347389); note: % is set by controls: 0 for no effect and ±100 for the full control effect; nearly all actives have a fitted effect of over 60% in size
Summary of the method: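 Mitochondrial membrane potential in HepG2: 1 h compound treatment (11-point concentration series), 30 min m-MPI dye at 37C, then dual fluorescence of J-aggregates (ex 540/em 590) and monomers (ex 490/em 535); lower red/green ratio indicates depolarization.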

[33] = qHTS for activators of Nrf2/ARE signaling pathway screened against the NCATS CANVASS Library (AID 1347391); note: 0% is about no effect; nearly all actives have a fitted effect of over 60% in size
Summary of the method: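 Eleven-point qHTS, 16 h treatment of HepG2 cells carrying an ARE-driven beta-lactamase reporter; CCF4 ratio read (405 nm excitation, 460 and 530 nm emission), with CellTiter-Glo ATP luminescence for viability.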

[34] = Vero-766 cells viability qHTS against the NCATS CANVASS Library: Counterscreen for Zika virus inhibition assay (AID 1347394)
Summary of the method: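 CellTiter-Glo luminescence, lower signal indicating cytotoxicity. Vero 766 cells without Zika virus, 1000 cells/well, plated overnight, then treated 72 h at 37C across an 11-point series.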

[35] = qHTS for inhibitors of Wild type Zika virus screened against the NCATS CANVASS Library (AID 1347396)
Summary of the method: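 Using ATP-based luminescence (CellTiter Glo), this screen scores rescue of Vero 766 cells from wild-type Zika killing at 72 h post-infection. Compounds are tested in a concentration series.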

[36] = Viability qHTS for inhibitors of the SERCaMP assay screened against the NCATS CANVASS Library (AID 1347400); note: % is set by controls: 0 for no effect and ±100 for the full control effect; nearly all actives have a fitted effect of over 70% in size
Summary of the method: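 CellTiter-Glo luminescence measured cytotoxicity after 48 h at 37C of compound treatment (11-point series). Cells were SH-SY5Y-GLuc SERCaMP MJH297 derivatives, seeded at 1000 per well 4 h beforehand.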

[37] = Redox Reaction Profiling qHTS: Assay Interference Panel against the NCATS CANVASS Library (AID 1347401);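 note: 100% = activation by 2 µM chloranil control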
Summary of the method: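 Fluorescence read-out (525 nm excitation, 598 nm emission) at time zero and after 15 min in the dark tracked resorufin formation. Mix: 5 uM resazurin, 200 uM DTT, HEPES pH 7.3 buffer with NaCl.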

[38] = qHTS for inhibitors of Rabies Virus screened against the NCATS CANVASS Library (AID 1347402; calls by dose curve; note: 0% is about no effect)
[39] = qHTS for Inhibitors of Plasmodium falciparum (GB4) proliferation (AID 504315);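 note: 0% = DMSO vehicle and -100% = 0.29 µM artemisinin control; nearly all actives have a fitted effect of over 50% in size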
Summary of the method: (§3)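 Parasite growth measured as SYBR Green DNA fluorescence (ex 485, em 535 nm) after overnight lysis following 72 h culture at 37 °C, 0.3% parasitemia, 2.5% hematocrit. Values normalized against DMSO and 0.29 uM artemisinin controls, with plate-stack correction.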

[40] = qHTS for Inhibitors of Plasmodium falciparum (HB3) proliferation (AID 504318)
Summary of the method: as §3

[41] = qHTS for Inhibitors of Plasmodium falciparum (DD2) proliferation (AID 504314);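 note: parasite DNA measured by SYBR Green fluorescence after red cell lysis; plate controls were DMSO vehicle for no effect and artemisinin wells for full effect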
Summary of the method: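 Normalization used 0.29 uM artemisinin as full inhibition and DMSO as baseline. Parasitized erythrocytes were exposed to compounds for 72 h (37C, 5% CO2), then lysed with saponin/Triton buffer containing SYBR Green I.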

[42] = qHTS for Inhibitors of Plasmodium falciparum (7G8) proliferation (AID 504316);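 note: 0% = DMSO vehicle and -100% = 0.29 µM artemisinin full kill; nearly all actives have a fitted effect of over 65% in size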
Summary of the method: as §3

Sequence of Glucocorticoid receptor (Homo sapiens) (P04150 whole entry, looked up): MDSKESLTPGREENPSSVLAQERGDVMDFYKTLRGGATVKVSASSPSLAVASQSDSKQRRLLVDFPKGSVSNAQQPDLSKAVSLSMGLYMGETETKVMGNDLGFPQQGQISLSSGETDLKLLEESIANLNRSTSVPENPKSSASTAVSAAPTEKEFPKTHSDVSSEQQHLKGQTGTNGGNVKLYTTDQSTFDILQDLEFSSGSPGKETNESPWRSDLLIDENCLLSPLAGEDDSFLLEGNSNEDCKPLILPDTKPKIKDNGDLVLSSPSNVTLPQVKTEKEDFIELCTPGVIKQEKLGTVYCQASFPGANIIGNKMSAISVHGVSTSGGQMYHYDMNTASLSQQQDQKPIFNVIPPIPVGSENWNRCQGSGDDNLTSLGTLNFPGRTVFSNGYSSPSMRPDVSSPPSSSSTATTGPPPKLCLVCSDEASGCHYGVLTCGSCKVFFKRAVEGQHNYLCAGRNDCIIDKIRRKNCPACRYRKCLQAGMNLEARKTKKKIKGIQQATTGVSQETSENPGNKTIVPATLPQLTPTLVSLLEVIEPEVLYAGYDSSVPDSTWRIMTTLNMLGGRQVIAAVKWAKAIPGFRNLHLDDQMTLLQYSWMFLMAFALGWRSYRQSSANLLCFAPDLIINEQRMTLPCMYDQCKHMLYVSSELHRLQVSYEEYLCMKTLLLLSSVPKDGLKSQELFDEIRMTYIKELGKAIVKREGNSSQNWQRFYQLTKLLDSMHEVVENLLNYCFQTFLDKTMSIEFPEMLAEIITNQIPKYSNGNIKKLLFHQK
Sequence of Nuclear receptor subfamily 1 group I member 3 (Homo sapiens) (Q14994 whole entry, looked up): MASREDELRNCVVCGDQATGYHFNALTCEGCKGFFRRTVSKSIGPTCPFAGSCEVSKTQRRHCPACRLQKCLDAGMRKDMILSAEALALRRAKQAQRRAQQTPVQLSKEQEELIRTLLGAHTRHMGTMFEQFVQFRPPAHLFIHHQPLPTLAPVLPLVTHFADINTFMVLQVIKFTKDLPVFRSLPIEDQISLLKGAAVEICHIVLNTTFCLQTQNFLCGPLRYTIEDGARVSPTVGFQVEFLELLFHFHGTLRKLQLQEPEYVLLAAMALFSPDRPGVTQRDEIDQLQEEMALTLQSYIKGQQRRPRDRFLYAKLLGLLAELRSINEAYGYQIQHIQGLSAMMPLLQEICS
Sequence of Luciferin 4-monooxygenase (Photinus pyralis) (P08659 whole entry, looked up): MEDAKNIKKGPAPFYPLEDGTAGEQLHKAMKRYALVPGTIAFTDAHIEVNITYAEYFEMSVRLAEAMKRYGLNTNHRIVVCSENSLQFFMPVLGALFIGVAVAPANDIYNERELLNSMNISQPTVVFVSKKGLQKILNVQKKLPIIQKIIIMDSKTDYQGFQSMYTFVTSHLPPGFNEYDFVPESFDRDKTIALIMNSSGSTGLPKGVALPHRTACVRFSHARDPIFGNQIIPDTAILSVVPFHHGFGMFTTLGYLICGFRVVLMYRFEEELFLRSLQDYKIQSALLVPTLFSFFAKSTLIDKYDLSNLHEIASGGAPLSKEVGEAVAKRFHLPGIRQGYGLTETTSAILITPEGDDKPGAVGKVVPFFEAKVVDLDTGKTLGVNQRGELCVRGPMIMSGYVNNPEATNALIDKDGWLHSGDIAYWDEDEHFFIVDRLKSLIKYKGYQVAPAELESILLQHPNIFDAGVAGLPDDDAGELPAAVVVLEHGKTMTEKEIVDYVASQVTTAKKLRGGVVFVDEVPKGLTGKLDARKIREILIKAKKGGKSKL

c1ccc2c3c([nH]c2c1)CNCC3
inactive: outcome [1] | activity change, negative = inhibition [2] 11% | outcome [3] | Potency [4] > 20.6 µM | Potency [5] | Potency [6] | Potency [7] | Potency [8] | Potency [9] | Potency [10] | Potency [11] | Potency [12] | outcome [13] | outcome [14] | Potency [15] | outcome [16] | Potency [17] | outcome [18] | outcome [19] | Potency [20] | Potency [21] | Potency [22] | Potency [23] | Potency [24] | Potency [25] | Potency [26] | Potency [27] | outcome [28] | Potency [29] | outcome [30] | outcome [31] | Potency [32] | Potency [33] | Potency [34] | Potency [35] | Potency [36] | Potency [37] | outcome [38]

COC(=O)C12CC3=CCC4C(=O)N(c5ccccc5)C(=O)C4C3Cc3ccccc3[C@H]1CNC2=O (some centres undefined)
inactive: outcome [39] | Potency [40]

COC(=O)C1=NN=C(C(=O)OC)[C@@]2(C)c3ccccc3NC12 (some centres undefined)
inactive: outcome [41] | outcome [39] | outcome [42] | Potency [40]
